From PubChem BioAssay (EPA / NIEHS)
Calls of active or inactive are those of the source. How the source made its calls: active means hit-call score of the fitted dose curve at least 0.9, where 1 is the maximum; inactive means score below 0.9.

What was measured:
[1] = ATG_NFI_CIS: Attagene CIS-FACTORIAL HepG2 Assay for human Nuclear Factor I (NFI) (AID 2282989); details: HepG2 cis-regulatory reporter, NFI response element transcription; actives raise or lower the signal
How it was run: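 Cells: human liver HepG2, transiently transfected with promoter-regulated reporter transcription units. Exposure 24 h. Detection: fluorescent RT-PCR products separated by capillary electrophoresis, normalised to DMSO negative control.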

[2] = target: Myc proto-oncogene protein (Homo sapiens) (UniProt P01106); assay: ATG_Myc_CIS: Attagene CIS-FACTORIAL HepG2 Assay for human Myelocytomatosis (Myc) Proto-Oncogene Transcription Factor (AID 2282990); details: HepG2, Attagene cis-reporter transcription factor activity; actives raise or lower the signal
Sequence of Myc proto-oncogene protein (Homo sapiens) (P01106 whole entry, looked up): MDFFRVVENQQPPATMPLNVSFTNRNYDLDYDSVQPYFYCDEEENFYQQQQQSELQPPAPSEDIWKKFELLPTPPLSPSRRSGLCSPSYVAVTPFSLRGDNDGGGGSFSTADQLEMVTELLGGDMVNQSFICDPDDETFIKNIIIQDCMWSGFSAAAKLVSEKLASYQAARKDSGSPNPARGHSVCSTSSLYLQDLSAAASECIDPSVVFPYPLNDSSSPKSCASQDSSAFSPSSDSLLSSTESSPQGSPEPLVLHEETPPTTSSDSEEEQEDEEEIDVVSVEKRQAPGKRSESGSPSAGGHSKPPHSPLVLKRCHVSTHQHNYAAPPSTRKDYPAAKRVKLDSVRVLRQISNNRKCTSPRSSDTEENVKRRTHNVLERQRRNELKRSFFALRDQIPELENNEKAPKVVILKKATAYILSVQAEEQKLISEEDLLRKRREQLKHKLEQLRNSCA
How it was run: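 Cells of the HepG2 human liver line bear multiple cis-driven reporter transcription units. Reporter mRNA after 24 h exposure is reverse-transcribed, amplified, labelled and resolved by capillary electrophoresis, with gain- or loss-of-signal fitting relative to DMSO.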

[3] = ATG_NF_kB_CIS: Attagene CIS-FACTORIAL HepG2 Assay for human Nuclear Factor Kappa B (NF-kB) (AID 2282991); details: HepG2 Attagene cis-factorial NF-kB reporter mRNA; actives raise or lower the signal
How it was run: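 HepG2 cells transfected with cis-promoter-driven reporter units, so endogenous transcription factor activity is measured. Reporter mRNA quantified 24 h after dosing by RT-PCR and capillary electrophoresis, with bidirectional fitting against DMSO.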

[4] = ATG_NRF2_ARE_CIS: Attagene CIS-FACTORIAL HepG2 Assay for human Nuclear Factor Erythroid 2 Related Factor 2 (NFR2) response to Antioxidant Response Elements (ARE) (AID 2282992); details: HepG2 Attagene ARE/NRF2 reporter, transcription factor activity; actives raise or lower the signal;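 on AC50: reporter mRNA level measured by RT-PCR and capillary electrophoresis fluorescence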
How it was run: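 HepG2 cells transiently transfected with multiplexed cis-element reporter constructs, 24 h after chemical dosing; reporter mRNA quantified by RT-PCR, fluorescent primer extension, HpaI digestion and capillary electrophoresis. Bidirectional fit relative to DMSO.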

[5] = ATG_Oct_MLP_CIS: Attagene CIS-FACTORIAL HepG2 Assay for human Octamer-Binding Transcription Factor (Oct) (AID 2282993); details: HepG2 Attagene cis-factorial Oct reporter, mRNA; actives raise or lower the signal
How it was run: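 HepG2, transient MRTU transfection, cis promoter elements; 24 h dosing; RT-PCR/CE fluorescence read-out of reporter mRNA; fit both directions vs DMSO.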

[6] = target: Cellular tumor antigen p53 (Homo sapiens) (UniProt P04637); assay: ATG_p53_CIS: Attagene CIS-FACTORIAL HepG2 Assay for human p53 Transcription Factor (AID 2282994); details: HepG2 p53 cis-element reporter, Attagene mRNA; actives raise or lower the signal
Sequence of Cellular tumor antigen p53 (Homo sapiens) (P04637 whole entry, looked up): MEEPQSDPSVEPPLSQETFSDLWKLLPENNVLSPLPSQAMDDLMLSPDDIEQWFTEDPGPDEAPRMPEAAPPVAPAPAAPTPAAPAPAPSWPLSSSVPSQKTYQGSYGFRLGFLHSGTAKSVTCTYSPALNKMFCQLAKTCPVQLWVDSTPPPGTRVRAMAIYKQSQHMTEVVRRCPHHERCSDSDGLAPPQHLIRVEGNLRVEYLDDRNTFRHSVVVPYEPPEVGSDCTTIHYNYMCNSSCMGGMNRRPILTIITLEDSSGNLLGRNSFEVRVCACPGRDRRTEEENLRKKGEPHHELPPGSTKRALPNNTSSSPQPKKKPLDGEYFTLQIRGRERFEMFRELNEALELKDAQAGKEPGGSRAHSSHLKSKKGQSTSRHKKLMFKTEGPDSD
How it was run: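 HepG2 cells transiently transfected with cis-regulated multiple reporter transcription units, dosed 24 h. Reporter mRNA measured by RT-PCR, 6-FAM primer extension, HpaI digestion and capillary electrophoresis; bidirectional fit relative to DMSO.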

[7] = BSK_3C_TissueFactor: BioMAP Diversity Plus: 3C Assay for Tissue Factor Biomarker Activity (AID 2282997); details: BioMAP 3C HUVEC, tissue factor biomarker readout; actives raise or lower the signal
How it was run: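 Primary human umbilical vein endothelial cells in the 3C system were exposed to test chemical for 24 h, then Tissue Factor measured by ELISA. Activity was fitted bidirectionally against DMSO as negative control and baseline.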

[8] = BSK_3C_uPAR: BioMAP Diversity Plus: 3C Assay for Urokinase-type plasminogen activator receptor (uPAR) Biomarker Activity (AID 2282998); details: BioMAP 3C HUVEC, uPAR biomarker ELISA; actives raise or lower the signal
How it was run: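 A multiplexed primary-cell system built on human umbilical vein endothelium was used, with chemical present for 24 h before reading. Cell-surface uPAR was detected by ELISA; signal change in either direction counted against DMSO.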

[9] = BSK_3C_VCAM1: BioMAP Diversity Plus: 3C Assay for Vascular cell adhesion molecule 1 (VCAM1) Biomarker Activity (AID 2282999); details: BioMAP 3C HUVEC, VCAM1 ELISA, cytokine-stimulated; actives raise or lower the signal
How it was run: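 Endothelial cells from human umbilical vein are treated with test chemical. At 24 h, VCAM-1 is measured by ELISA, and responses in either direction are fitted relative to DMSO.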

[10] = BSK_4H_Eotaxin3: BioMAP Diversity Plus: 4H Assay for Eotaxin 3 Biomarker Activity (AID 2283000); details: primary human endothelial cells (HUVEC); actives raise or lower the signal
How it was run: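 HUVEC, 24 h post-dose, ELISA for Eotaxin-3/CCL26. Gain or loss of signal fitted bidirectionally vs DMSO baseline.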

Measured: AC50

c1ccc(N=Nc2ccccc2)cc1
inactive: [1] | [2] | [3] | [5] | [6] | [7] | [8] | [9] | [10]
active: [4] 61.2 µM

c1ccc2c(c1)oc1ccccc12
inactive: [1] | [2] | [3] | [4] | [5] | [6] | [7] | [9] | [10]

CN(C)[C@@H]1C(=O)C(C(N)=O)=C(O)[C@@]2(O)C(=O)C3=C(O)c4c(O)cccc4[C@@](C)(O)[C@H]3C[C@@H]12
inactive: [1] | [2] | [3] | [4] | [5] | [6] | [8] | [9] | [10]

CC(C)(C)OOC(=O)c1ccccc1
inactive: [1] | [2] | [3] | [5] | [7] | [9] | [10]
active: [4] 79.5 µM | [6] 136 µM

COP(=S)(OC)SCN1C(=O)c2ccccc2C1=O
active: [7] 7.76 µM
inactive: [1] | [2] | [3] | [4] | [5] | [6] | [8] | [9] | [10]

Brc1ccc(Oc2ccccc2)cc1
inactive: [2] | [3] | [6] | [8] | [9] | [10]
active: [1] 158 µM | [4] 74 µM | [5] 177 µM

O=Cc1ccco1
inactive: [1] | [2] | [3] | [4] | [5] | [6] | [7] | [9] | [10]

Cc1cc(N=Nc2ccccc2C)ccc1N
inactive: [1] | [2] | [3] | [6] | [9]
active: [4] 7.21 µM | [5] 20.4 µM | [10] 14.2 µM

O=[N+]([O-])c1ccc(Oc2ccc(Cl)cc2Cl)cc1
inactive: [1] | [2] | [3] | [4] | [5] | [6] | [7]
active: [8] 9.38 µM | [10] 33.6 µM

O=C(Nc1ccccc1)c1ccccc1I
inactive: [1] | [2] | [3] | [5] | [8] | [10]
active: [4] 20.3 µM

Nc1ccc(Cl)cc1N
inactive: [1] | [3] | [7] | [8]
active: [4] 5.68 µM | [5] 29.5 µM | [6] 8.6 µM | [10] 2.15 µM

Clc1ccc(Cl)c(Cl)c1
inactive: [1] | [2] | [4] | [5] | [6] | [7] | [8] | [10]

OCCCl
inactive: [1] | [2] | [4] | [5] | [6] | [8] | [10]

Cc1ccc([N+](=O)[O-])cc1
inactive: [1] | [2] | [4] | [5] | [6] | [9] | [10]

Cc1ccc(N)cc1
inactive: [1] | [3] | [4] | [5] | [6] | [7] | [8] | [9] | [10]

O=C1CCCO1
inactive: [1] | [2] | [4] | [5] | [6] | [10]

C[N+](C)(C)CC1CO1 (centres undefined)
inactive: [1] | [2] | [4] | [5] | [6] | [7] | [9] | [10]

CCCCCCCCOC(=O)c1ccc(C(=O)OCCCCCCCC)c(C(=O)OCCCCCCCC)c1
inactive: [1] | [2] | [3] | [4] | [5] | [6] | [10]

CCCCCOC(=O)c1ccccc1C(=O)OCCCCC
inactive: [1] | [3] | [6] | [7] | [8]
active: [4] 56.4 µM | [5] 161 µM | [10] 20 µM

CNC(=O)Oc1cccc2c1OC(C)(C)C2
inactive: [1] | [2] | [4] | [5] | [6] | [9] | [10]
